# Data: PubChem BioAssay
# The source made the active and inactive calls.
# Assays:
# [1] = system: Plasmodium falciparum Sir2 (PF13_0152, Sir2A); assay: Plasmodium falciparum Sir2A binding compounds – biochemical, small-molecule microarray, 635 nm fluorescence, primary screen (AID 1098); details: fluorescence 635 nm, higher = more signal;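 also: score merges spot fluorescence intensity with its signal-to-noise ratio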
# [2] = probe aDKK1 binding to arrayed compounds – biochemical, biotinylated probe, 635/667 nm fluorescence, primary screen (AID 1099); details: small-molecule microarray, higher = more signal;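 also: score merges 667nm spot fluorescence with signal to noise across triplicate slides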
# [3] = probe aCHRDL2 binding to arrayed compounds – biochemical, biotinylated probe, 635/667 nm fluorescence, primary screen (AID 1100); details: small-molecule microarray, higher = more signal
# [4] = change in splice reporter luminescence, either direction, cell-based, HEK293, spliceosome inhibition project, primary screen (AID 1101); details: HEK293 splicing luciferase reporter, 24 h, higher = more signal, called active from +8 up or from −8 down;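 also: HEK293 cells carrying a splicing-competent luciferase reporter gene; test concentration not given here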
# [5] = target: Fibroblast growth factor 10 (Homo sapiens) (UniProt O15520); assay: compounds binding fibroblast growth factor 10 – biochemical, small-molecule microarray, 635 nm fluorescence, primary screen (AID 1102); details: FGF10 binding, fluorescence 635 nm, higher = more signal
# Sequence of Fibroblast growth factor 10 (Homo sapiens) (O15520 whole entry, looked up): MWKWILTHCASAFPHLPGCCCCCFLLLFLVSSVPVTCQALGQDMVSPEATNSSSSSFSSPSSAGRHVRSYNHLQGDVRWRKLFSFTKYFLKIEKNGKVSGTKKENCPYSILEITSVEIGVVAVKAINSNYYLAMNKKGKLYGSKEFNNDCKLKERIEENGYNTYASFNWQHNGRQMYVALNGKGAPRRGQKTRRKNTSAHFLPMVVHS
# [6] = system: glycogen synthase kinase-3 (GSK3A per assay name; protocol says GSK3B); assay: compounds binding glycogen synthase kinase-3 – biochemical, small-molecule microarray, 635 nm fluorescence, GSK3A, primary screen (AID 1103); details: fluorescence 635 nm, higher = more signal; also: the record names both GSK3A and GSK3B
# [7] = target: Epidermal growth factor receptor (Homo sapiens) (UniProt P00533); assay: compounds binding epidermal growth factor receptor – biochemical, small-molecule microarray, 635 nm fluorescence, primary screen (AID 1104); details: EGFR binding, higher = more signal;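 also: score merges 667 nm emission intensity with spot signal to noise over triplicate slides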
# Sequence of Epidermal growth factor receptor (Homo sapiens) (P00533 whole entry, looked up): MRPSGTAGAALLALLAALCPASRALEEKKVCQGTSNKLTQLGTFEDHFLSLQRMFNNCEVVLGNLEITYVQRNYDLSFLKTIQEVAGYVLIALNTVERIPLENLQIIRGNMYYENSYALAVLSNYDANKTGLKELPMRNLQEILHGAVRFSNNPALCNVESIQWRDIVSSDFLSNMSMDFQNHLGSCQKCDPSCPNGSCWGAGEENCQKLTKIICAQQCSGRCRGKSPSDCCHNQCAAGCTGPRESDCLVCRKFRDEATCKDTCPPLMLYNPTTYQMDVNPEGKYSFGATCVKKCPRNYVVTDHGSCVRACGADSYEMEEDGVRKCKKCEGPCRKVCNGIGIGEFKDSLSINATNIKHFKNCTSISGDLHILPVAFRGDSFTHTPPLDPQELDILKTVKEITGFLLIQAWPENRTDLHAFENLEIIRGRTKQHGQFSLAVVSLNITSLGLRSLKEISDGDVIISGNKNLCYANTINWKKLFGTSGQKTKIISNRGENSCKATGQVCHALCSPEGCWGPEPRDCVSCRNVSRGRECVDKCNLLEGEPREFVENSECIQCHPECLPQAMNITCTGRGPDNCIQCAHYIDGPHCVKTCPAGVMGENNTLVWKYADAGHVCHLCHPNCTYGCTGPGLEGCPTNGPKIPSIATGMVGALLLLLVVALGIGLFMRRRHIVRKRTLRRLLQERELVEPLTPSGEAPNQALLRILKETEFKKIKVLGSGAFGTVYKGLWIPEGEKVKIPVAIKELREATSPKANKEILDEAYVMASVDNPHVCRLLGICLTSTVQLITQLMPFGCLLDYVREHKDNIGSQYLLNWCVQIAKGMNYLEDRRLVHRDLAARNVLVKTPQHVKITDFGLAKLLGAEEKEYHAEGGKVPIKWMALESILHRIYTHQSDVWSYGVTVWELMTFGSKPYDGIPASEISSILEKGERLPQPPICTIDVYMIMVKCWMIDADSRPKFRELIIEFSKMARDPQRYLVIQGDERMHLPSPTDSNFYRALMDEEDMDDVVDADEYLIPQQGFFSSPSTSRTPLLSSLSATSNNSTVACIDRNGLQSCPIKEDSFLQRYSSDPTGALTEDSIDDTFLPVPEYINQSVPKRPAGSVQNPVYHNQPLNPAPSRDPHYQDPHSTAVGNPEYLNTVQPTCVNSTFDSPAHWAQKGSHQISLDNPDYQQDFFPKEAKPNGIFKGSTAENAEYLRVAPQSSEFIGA
# [8] = target: Follistatin-related protein 3 (Homo sapiens) (UniProt O95633); assay: compounds binding follistatin-related protein 3 – biochemical, small-molecule microarray, 635 nm fluorescence, primary screen (AID 1105); details: FSTL3 binding, higher = more signal;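 also: score merges emission near 667 nm and signal to noise per printed spot across three slides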
# Sequence of Follistatin-related protein 3 (Homo sapiens) (O95633 whole entry, looked up): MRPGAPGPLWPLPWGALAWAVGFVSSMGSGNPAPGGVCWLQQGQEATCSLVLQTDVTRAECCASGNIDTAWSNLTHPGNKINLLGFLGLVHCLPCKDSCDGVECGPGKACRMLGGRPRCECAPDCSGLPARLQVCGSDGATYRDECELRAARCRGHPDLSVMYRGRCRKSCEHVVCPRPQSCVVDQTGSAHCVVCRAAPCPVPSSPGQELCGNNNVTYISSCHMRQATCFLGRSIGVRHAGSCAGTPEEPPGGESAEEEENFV
# [9] = target: Dickkopf-related protein 1 (Homo sapiens) (UniProt O94907); assay: small molecules binding DKK1 protein – biochemical, small-molecule microarray, 635 nm fluorescence scan, primary screen (AID 1106); details: higher = more signal;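 also: score merges emission near 667 nm with signal to noise over three replicate slides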
# Sequence of Dickkopf-related protein 1 (Homo sapiens) (O94907 whole entry, looked up): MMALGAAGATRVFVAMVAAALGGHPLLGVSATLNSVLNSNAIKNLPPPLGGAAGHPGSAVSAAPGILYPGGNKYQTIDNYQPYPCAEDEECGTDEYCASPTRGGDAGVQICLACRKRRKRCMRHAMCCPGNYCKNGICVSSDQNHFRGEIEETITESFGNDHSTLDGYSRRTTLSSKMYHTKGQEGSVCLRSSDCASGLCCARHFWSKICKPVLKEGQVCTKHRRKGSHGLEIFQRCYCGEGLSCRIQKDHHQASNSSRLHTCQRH
# [10] = system: Inhibin beta A chain (activin A); assay: small molecules binding activin A – biochemical, small-molecule microarray, 635 nm fluorescence scan, primary screen (AID 1107); details: INHBA, higher = more signal;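 also: mouse activin A protein probed at 4.33 µg/mL on printed slides; score merges bound-protein fluorescence near 667 nm with spot signal-to-noise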
# [11] = system: Human papillomavirus type 1a protein E7 (residues 44-93); assay: small molecules binding HPV E7 44-93 – biochemical, small-molecule microarray, residues 44-93, 635 nm fluorescence, primary screen (AID 1108); details: fluorescence 635 nm, higher = more signal;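 also: E7 fragment applied at 1 µg/mL in TBST for 1 h at 4 C; score combines spot fluorescence with its signal to noise ratio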
# [12] = hepatitis C replication reporter changes, two-sided – Huh7 cells, luciferase reporter, HCV replication inhibitor project, primary screen (AID 1109); details: Huh7 HCV replicon luciferase reporter, 48 h; higher = more signal;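 also: huh7 hepatoma cells harbouring a luciferase neomycin HCV replicon reporter; luciferase luminescence as measure of HCV replicon replication; test concentration not given here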
# [13] = target: Left-right determination factor 2 (Homo sapiens) (UniProt O00292); assay: small molecules binding LEFTY2 protein – biochemical, small-molecule microarray, 635 nm fluorescence scan, primary screen (AID 1110); details: higher = more signal
# Sequence of Left-right determination factor 2 (Homo sapiens) (O00292 whole entry, looked up): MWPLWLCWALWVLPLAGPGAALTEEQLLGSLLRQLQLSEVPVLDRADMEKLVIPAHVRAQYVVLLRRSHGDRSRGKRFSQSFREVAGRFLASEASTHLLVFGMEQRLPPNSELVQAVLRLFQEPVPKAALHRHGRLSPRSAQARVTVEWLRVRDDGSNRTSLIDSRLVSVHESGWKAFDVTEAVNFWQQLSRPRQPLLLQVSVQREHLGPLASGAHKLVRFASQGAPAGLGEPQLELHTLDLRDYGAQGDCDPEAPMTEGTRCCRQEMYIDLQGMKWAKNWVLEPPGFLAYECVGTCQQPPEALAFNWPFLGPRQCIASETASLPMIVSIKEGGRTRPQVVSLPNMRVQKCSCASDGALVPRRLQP
# [14] = target: Calmodulin-1 (Homo sapiens) (UniProt P0DP23); assay: small molecules binding calmodulin-1 with EGTA – biochemical, small-molecule microarray, Cy5-labelled CALM1, profiling panel (AID 1111); details: Cy5-CALM1 binding fluorescence, higher = more signal;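 also: labelled calmodulin applied in Tris saline Tween buffer holding calcium plus EGTA and DTT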
# [15] = target: Calmodulin-1 (Homo sapiens) (UniProt P0DP23); assay: small molecules binding Ca-loaded calmodulin-1 – biochemical, small-molecule microarray, Cy5-labelled CALM1, plus calcium, artefact control for SMM control-protein annotation, profiling panel (AID 1112); details: Cy5-CALM1 binding fluorescence, higher = more signal;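 also: score merges spot fluorescence with signal to noise from triplicate slides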
# [16] = probe aWnt5a binding to arrayed compounds – biochemical, biotinylated probe, 635/667 nm fluorescence, primary screen (AID 1113); details: small-molecule microarray, higher = more signal;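 also: score merges 667 nm fluorescence intensity with signal-to-noise per printed feature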
# [17] = probe aShh binding to arrayed compounds – biochemical, biotinylated probe, 635/667 nm fluorescence, primary screen (AID 1114); details: small-molecule microarray, higher = more signal;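 also: probe is biotin-labelled aShh protein from a stem cell growth factor screen; measures binding of labelled protein to compounds printed on the slide; score merges feature fluorescence at 667 nm with signal-to-noise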
# [18] = probe aNog binding to arrayed compounds – biochemical, biotinylated probe, 635/667 nm fluorescence, primary screen (AID 1115); details: small-molecule microarray, higher = more signal;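 also: probe is biotinylated aNog protein used at 0.15 µg/mL for 1 h at 4 C; z-score combines 667 nm fluorescence of each spot with its signal to noise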
# [19] = target: Torsin-1A-interacting protein 1 (Homo sapiens) (UniProt Q5JTV8); assay: compound microarray binding of lysate hLAP1 – cell lysate, small-molecule microarray, COS7 lysate, 635/667 nm fluorescence, primary screen (AID 1116); details: 635 nm fluorescence, higher = more signal
# Sequence of Torsin-1A-interacting protein 1 (Homo sapiens) (Q5JTV8 whole entry, looked up): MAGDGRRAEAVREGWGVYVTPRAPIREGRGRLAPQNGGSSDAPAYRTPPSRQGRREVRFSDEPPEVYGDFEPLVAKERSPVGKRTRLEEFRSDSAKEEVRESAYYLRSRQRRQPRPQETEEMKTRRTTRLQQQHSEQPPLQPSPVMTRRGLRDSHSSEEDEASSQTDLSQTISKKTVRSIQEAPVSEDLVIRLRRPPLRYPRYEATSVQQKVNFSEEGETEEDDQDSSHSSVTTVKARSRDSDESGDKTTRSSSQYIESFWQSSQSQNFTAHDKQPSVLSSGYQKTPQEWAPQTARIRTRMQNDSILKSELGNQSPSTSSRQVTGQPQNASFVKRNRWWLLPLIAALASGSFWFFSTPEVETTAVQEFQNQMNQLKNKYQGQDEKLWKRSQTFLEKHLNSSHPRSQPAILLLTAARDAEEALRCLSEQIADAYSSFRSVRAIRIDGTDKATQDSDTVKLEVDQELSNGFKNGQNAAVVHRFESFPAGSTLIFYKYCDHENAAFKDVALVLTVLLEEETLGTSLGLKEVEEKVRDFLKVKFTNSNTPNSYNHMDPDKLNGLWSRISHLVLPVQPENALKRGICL
# [20] = target: Alpha-bungarotoxin (Bungarus multicinctus) (UniProt P60615); assay: compounds binding labelled alpha-BTX control protein – biochemical, small-molecule microarray, Alexa647 label, 635/667 nm fluorescence, artefact control for SMM control protein annotation, profiling panel (AID 1117); details: alpha-BTX-A647 binding fluorescence, higher = more signal
# Sequence of Alpha-bungarotoxin (Bungarus multicinctus) (P60615 whole entry, looked up): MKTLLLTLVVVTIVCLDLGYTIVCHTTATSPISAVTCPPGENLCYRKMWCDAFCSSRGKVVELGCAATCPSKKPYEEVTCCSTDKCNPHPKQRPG
SMILES,composite z-score [1],composite z-score [2],composite z-score [3],z-score [4],composite z-score [5],composite z-score [6],composite z-score [7],composite z-score [8],composite z-score [9],composite z-score [10],composite z-score [11],z-score [12],composite z-score [13],composite z-score [14],composite z-score [15],composite z-score [16],composite z-score [17],composite z-score [18],composite z-score [19],composite z-score [20]
CC[C@@H](c1ccccc1)n1c(=O)n2n(c1=O)[C@H]1[C@H](O)[C@@H]3O[C@@H]3C(=O)[C@H]1CC2,1.23,-0.245,-0.717,0.797 (inactive),0.427,0.417,0.489,0.32,0.466,0.384,0.225,-4.01,0.497,-0.202,-0.246,-0.101,-0.0474,-0.209,-0.113,0.414
COC(=O)CC=C[C@@H](C)[C@@H](C=NO[C@@H](C)c1cn([C@H](CO)Cc2ccccc2)nn1)NS(=O)(=O)c1ccc(C)cc1,1.18,-0.0838,-0.668,-0.83 (inactive),0.582,0.252,0.519,0.449,0.47,0.408,-0.0476,-0.858,0.739,-0.598,-0.531,0.0077,-0.0977,0.143,0.258,-0.331
O=C(NN=C1C[C@@H](O)[C@@H](O)[C@@H]2[C@@H]3C(=O)N(C4CCCCC4)C(=O)[C@@H]3CC[C@@H]12)OCc1ccccc1,0.174,0.261,0.515,0.662 (inactive),0.0342,0.0686,-0.0311,0.524,-0.0447,-0.347,-0.671,-0.771,0.482,-0.367,-0.606,-0.115,0.0156,-0.0522,-0.534,-0.0382
COc1cccc([C@@H]2Oc3ccc(OC)cc3C(=O)[C@H]2O)c1,-0.117,-0.172,-0.705,-2.47 (inactive),0.606,0.184,0.469,0.525,0.527,0.0204,0.0299,2.25,0.386,0.111,-0.397,-0.157,-0.0211,-0.519,-0.0655,1.11
O=C1C[C@@H](O)[C@@H](O)[C@@H]2[C@@H]3C(=O)N(C[C@@H]4CCCO4)C(=O)[C@@H]3CC[C@@H]12,0.495,-0.185,-0.7,-0.0639 (inactive),0.612,0.718,0.573,0.761,0.823,-0.0076,0.27,-0.321,0.723,0.187,-0.426,-0.0239,-0.106,-0.303,0.119,0.506
CC(C)CON=C1C[C@@H](O)[C@@H](O)[C@@H]2[C@@H]3C(=O)N(c4ccc(F)cc4F)C(=O)[C@@H]3CC[C@H]12,0.256,-0.212,-0.509,-0.972 (inactive),0.553,0.458,0.59,0.986,0.671,-0.253,1.38,-0.666,0.923,0.0597,-0.809,-0.0735,-0.0169,0.106,0.272,0.198
CO[C@@H]1C=CCC(=O)N[C@@H](C)C(=O)OC[C@@H](OC)[C@H](C)CCCC(=O)OC[C@H]1C,1.55,-0.352,-1.05,-0.646 (inactive),0.473,0.0516,1.08,1.22,1.64,1.23,-2.89,-1.41,1.41,-1.23,-2.04,-0.0694,-0.206,-0.345,0.95,-0.11
CCOC(=O)[C@H](CC(C)C)NC(=O)CCC1CC(OC(=O)NCc2cccc3ccccc23)CC2(CCCC(COC(=O)NCc3cccc(C(F)(F)F)c3)O2)O1 (stereo not given in full),0.0007,-0.167,-0.346,-0.349 (inactive),0.475,0.362,0.508,0.346,0.491,-0.0188,0.0567,1.32,0.67,-0.333,-0.568,-0.0643,-0.0626,-0.158,-0.0162,0.157
CCOC(=O)[C@H](CC(C)C)NC(=O)CCC1CC(OC(=O)NCCc2ccc(F)cc2)CC2(CCCC(COC(=O)NCC(c3ccccc3)c3ccccc3)O2)O1 (stereo not given in full),1.1,0.096,-0.437,0.0587 (inactive),0.588,0.873,0.319,0.824,0.697,-0.0427,0.776,0.612,0.319,0.479,-0.476,-0.152,-0.214,-0.501,0.145,0.71
CO[C@@H]1COC(=O)[C@H](CCSC)NC(=O)CC=C[C@@H](C)COC(=O)CCC[C@H]1C,0.919,-0.374,-1.25,-0.433 (inactive),0.399,1.26,1.03,1.03,2.36,-1.51,-1.18,-0.346,1.65,-1.94,-2.51,-0.175,-0.214,-0.472,0.813,-0.354
Cc1cc2c(nc1C)CCCN2CC(O)CN1CCCc2nc(C)c(C)cc21,0.264,0.125,0.258,-0.153 (inactive),0.92,0.388,0.36,0.552,0.536,1.17,0.142,-0.107,0.368,0.239,-0.322,0.308,0.699,0.568,3.26,1.42
